Values joined by “and” are separate entries in the source; they are usually repeats but may differ in a detail not shown here. Equal values may be shown once.
Assays:
[1] = molecular target: T1, Inhibitor of nuclear factor kappa-B kinase subunit epsilon (Homo sapiens) (UniProt Q14164); settings: at 1 µM;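 further: reported values are averaged percent inhibition figures against human IKKε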
T1 sequence (whole entry): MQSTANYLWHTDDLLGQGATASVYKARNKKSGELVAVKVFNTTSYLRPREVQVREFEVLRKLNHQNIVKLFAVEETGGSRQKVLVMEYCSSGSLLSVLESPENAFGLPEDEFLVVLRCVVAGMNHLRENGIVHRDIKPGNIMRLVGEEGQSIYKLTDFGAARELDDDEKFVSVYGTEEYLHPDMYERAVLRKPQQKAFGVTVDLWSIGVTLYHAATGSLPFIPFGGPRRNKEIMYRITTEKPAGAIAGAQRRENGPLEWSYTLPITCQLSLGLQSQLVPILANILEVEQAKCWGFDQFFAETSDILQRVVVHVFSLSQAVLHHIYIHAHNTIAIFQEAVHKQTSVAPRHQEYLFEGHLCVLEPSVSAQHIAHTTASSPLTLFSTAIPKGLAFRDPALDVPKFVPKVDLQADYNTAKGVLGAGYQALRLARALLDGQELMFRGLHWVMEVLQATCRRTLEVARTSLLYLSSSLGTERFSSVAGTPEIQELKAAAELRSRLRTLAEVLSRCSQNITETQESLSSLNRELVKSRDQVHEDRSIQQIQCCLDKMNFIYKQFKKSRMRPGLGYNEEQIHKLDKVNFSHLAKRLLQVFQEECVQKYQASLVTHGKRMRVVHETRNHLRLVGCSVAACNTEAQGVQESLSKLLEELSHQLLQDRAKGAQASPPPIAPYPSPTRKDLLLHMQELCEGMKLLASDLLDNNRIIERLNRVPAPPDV

[2] = molecular target: T2, Serine/threonine-protein kinase Nek1 (Homo sapiens) (UniProt Q96PY6); settings: at 0.1 µM
T2 sequence (whole entry): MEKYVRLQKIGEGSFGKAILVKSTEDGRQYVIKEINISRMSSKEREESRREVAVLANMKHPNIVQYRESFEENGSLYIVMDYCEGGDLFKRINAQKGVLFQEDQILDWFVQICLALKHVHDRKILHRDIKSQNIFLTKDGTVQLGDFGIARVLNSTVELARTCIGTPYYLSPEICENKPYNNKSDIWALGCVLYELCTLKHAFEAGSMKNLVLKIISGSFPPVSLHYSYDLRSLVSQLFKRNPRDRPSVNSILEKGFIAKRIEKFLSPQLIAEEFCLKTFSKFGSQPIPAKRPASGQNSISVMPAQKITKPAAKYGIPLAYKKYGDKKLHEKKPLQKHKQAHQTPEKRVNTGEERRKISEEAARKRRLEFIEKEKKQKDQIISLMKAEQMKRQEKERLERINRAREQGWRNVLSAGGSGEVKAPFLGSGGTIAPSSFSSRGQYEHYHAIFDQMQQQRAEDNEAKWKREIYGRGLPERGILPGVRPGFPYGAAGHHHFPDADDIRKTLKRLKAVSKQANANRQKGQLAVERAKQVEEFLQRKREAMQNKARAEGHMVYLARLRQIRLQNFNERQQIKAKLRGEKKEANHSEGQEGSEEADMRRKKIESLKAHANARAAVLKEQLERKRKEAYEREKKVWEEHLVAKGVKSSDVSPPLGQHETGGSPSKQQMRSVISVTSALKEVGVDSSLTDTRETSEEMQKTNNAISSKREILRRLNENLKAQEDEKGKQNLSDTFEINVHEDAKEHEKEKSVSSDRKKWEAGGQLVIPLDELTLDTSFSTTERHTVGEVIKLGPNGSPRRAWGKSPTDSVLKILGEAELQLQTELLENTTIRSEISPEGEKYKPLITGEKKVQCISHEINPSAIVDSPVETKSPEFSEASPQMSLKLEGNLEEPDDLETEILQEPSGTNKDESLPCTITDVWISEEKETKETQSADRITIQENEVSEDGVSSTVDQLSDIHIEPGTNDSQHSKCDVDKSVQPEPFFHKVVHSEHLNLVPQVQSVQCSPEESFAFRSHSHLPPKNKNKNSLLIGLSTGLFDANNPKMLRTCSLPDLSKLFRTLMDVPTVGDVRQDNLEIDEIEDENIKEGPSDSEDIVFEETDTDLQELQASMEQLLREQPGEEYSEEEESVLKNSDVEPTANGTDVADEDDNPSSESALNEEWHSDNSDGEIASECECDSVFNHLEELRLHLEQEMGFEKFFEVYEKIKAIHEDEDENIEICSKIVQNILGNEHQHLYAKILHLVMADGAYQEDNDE

[3] = molecular target: T2, Serine/threonine-protein kinase Nek1 (Homo sapiens); settings: at 1 µM
[4] = molecular target: T3, Serine/threonine-protein kinase Nek2 (Homo sapiens) (UniProt P51955); settings: at 0.1 µM
T3 sequence (whole entry): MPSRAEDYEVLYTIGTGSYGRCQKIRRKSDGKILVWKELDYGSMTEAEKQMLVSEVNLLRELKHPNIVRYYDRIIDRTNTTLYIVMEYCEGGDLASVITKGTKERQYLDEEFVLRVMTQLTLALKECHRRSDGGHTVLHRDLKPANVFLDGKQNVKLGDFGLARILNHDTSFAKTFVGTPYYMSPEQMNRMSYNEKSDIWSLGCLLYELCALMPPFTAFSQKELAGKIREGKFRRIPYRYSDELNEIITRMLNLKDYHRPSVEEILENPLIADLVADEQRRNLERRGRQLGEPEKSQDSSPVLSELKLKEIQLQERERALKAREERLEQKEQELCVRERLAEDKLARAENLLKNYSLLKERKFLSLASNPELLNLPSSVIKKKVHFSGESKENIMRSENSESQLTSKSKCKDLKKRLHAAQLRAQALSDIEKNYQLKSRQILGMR

[5] = molecular target: T3, Serine/threonine-protein kinase Nek2 (Homo sapiens); settings: at 1 µM
[6] = molecular target: Serine/threonine-protein kinase Nek6 (Homo sapiens) (UniProt Q9HC98); settings: at 0.1 µM
[7] = molecular target: Serine/threonine-protein kinase Nek6 (Homo sapiens) (UniProt Q9HC98); settings: at 1 µM
[8] = molecular target: Serine/threonine-protein kinase Nek7 (Homo sapiens) (UniProt Q8TDX7); settings: at 0.1 µM
[9] = molecular target: Serine/threonine-protein kinase Nek7 (Homo sapiens) (UniProt Q8TDX7); settings: at 1 µM
[10] = molecular target: T4, Serine/threonine-protein kinase Nek9 (Homo sapiens) (UniProt Q8TD19); settings: at 0.1 µM
T4 sequence (whole entry): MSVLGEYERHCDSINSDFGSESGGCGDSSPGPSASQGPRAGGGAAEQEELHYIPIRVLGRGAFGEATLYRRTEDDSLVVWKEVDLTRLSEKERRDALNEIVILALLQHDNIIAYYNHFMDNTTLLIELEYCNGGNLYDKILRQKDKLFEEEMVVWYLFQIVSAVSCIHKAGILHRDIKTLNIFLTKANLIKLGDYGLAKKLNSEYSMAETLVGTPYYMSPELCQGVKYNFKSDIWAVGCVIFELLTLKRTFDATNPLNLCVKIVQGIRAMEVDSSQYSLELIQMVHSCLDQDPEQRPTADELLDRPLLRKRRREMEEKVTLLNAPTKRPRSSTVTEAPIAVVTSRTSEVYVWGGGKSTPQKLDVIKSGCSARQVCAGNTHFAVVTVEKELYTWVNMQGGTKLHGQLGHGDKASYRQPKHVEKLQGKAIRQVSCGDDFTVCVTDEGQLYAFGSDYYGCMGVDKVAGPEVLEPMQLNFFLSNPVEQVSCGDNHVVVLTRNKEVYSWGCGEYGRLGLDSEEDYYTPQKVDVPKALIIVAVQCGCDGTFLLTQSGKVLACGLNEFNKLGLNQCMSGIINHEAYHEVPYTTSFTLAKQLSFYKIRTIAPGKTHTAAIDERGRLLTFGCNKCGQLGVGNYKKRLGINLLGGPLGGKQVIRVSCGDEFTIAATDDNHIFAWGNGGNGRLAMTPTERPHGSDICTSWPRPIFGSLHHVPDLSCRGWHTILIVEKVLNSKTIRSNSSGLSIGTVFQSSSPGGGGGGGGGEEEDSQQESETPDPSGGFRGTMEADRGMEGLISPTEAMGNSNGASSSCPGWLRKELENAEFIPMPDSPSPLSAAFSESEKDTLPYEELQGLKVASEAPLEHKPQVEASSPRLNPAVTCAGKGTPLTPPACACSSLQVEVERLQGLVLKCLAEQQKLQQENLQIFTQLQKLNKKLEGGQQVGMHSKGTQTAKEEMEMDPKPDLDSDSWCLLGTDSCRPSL

[11] = molecular target: T4, Serine/threonine-protein kinase Nek9 (Homo sapiens); settings: at 1 µM
[12] = molecular target: Serine/threonine-protein kinase PLK1 (Homo sapiens) (UniProt P53350); settings: at 0.1 µM
[13] = molecular target: Serine/threonine-protein kinase PLK1 (Homo sapiens) (UniProt P53350); settings: at 1 µM
[14] = molecular target: T5, Dual specificity protein kinase TTK (Homo sapiens) (UniProt P33981); settings: at 0.1 µM
T5 sequence (whole entry): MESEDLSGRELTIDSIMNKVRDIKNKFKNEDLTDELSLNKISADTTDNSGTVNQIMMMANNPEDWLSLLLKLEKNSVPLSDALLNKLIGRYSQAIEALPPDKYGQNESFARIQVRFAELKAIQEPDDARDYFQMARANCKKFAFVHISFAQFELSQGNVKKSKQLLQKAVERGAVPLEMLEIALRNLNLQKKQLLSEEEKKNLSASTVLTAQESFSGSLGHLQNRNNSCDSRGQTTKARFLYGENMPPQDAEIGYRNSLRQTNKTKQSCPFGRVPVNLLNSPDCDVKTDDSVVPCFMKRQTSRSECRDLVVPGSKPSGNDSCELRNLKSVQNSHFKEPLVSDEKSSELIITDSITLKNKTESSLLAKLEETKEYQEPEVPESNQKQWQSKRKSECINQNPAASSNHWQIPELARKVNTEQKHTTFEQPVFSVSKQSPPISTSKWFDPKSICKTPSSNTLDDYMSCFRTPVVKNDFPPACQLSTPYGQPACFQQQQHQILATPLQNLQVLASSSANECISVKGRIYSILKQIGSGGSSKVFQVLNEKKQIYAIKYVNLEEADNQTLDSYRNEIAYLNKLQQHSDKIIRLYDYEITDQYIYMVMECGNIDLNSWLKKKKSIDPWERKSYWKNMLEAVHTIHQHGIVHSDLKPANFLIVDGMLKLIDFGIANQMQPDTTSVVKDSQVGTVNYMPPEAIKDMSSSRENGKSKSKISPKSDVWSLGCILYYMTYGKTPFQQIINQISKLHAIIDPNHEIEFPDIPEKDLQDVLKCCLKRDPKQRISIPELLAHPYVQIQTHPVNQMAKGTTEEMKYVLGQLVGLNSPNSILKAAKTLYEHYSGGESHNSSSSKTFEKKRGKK

[15] = system: T6, Receptor-type tyrosine-protein kinase FLT3 (Homo sapiens), P36888 [D835Y]; settings: at 1 µM
T6 sequence (whole entry): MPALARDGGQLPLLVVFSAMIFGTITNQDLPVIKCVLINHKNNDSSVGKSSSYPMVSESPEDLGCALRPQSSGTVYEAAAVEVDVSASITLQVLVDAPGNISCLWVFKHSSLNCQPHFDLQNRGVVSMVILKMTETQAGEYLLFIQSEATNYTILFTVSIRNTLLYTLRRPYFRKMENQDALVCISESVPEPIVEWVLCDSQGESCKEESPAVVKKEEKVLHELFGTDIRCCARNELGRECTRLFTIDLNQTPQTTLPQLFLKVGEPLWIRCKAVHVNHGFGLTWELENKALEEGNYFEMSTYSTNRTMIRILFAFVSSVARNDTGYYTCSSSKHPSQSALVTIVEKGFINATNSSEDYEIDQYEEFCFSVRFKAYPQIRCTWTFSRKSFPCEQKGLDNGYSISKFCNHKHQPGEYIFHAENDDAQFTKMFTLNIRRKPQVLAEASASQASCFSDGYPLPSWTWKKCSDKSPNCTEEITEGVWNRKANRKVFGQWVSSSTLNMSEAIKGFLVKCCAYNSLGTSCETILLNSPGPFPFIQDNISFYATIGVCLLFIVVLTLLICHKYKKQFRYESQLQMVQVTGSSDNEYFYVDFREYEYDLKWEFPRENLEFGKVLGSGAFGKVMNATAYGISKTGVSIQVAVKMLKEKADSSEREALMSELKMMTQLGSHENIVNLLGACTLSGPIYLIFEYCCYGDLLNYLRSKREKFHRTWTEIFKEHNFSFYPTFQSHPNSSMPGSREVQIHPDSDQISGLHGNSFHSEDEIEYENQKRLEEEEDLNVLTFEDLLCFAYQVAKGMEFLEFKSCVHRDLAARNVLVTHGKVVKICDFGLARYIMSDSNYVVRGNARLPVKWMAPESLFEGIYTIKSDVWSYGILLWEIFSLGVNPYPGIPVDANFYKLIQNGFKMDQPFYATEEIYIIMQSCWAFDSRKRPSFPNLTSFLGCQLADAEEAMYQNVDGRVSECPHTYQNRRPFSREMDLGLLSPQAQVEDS

[16] = molecular target: Vascular endothelial growth factor receptor 3 (Homo sapiens) (UniProt P35916); settings: at 0.1 µM
[17] = molecular target: Vascular endothelial growth factor receptor 3 (Homo sapiens) (UniProt P35916); settings: at 1 µM
[18] = molecular target: Macrophage colony-stimulating factor 1 receptor (Homo sapiens) (UniProt P07333); settings: at 0.1 µM
[19] = molecular target: Macrophage colony-stimulating factor 1 receptor (Homo sapiens) (UniProt P07333); settings: at 1 µM
[20] = molecular target: Tyrosine-protein kinase Fyn (Homo sapiens) (UniProt P06241); settings: at 0.1 µM
Tyrosine-protein kinase Fyn (Homo sapiens), sequence (P06241 2-537 limits assumed): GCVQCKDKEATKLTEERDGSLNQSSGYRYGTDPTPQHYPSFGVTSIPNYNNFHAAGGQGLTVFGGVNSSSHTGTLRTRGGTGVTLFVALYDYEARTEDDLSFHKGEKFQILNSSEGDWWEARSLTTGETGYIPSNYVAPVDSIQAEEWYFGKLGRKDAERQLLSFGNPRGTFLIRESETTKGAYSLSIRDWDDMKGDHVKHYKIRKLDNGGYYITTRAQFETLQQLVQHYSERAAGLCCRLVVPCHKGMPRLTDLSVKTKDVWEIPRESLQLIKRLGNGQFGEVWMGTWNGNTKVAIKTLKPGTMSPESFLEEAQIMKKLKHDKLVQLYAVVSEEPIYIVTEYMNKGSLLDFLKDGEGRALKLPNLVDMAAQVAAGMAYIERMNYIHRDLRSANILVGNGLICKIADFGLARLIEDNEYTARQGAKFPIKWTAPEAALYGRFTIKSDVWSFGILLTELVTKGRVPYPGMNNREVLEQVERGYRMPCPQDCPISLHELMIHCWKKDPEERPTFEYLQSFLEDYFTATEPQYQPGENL

Vascular endothelial growth factor receptor 3 (Homo sapiens), sequence (P35916 whole entry): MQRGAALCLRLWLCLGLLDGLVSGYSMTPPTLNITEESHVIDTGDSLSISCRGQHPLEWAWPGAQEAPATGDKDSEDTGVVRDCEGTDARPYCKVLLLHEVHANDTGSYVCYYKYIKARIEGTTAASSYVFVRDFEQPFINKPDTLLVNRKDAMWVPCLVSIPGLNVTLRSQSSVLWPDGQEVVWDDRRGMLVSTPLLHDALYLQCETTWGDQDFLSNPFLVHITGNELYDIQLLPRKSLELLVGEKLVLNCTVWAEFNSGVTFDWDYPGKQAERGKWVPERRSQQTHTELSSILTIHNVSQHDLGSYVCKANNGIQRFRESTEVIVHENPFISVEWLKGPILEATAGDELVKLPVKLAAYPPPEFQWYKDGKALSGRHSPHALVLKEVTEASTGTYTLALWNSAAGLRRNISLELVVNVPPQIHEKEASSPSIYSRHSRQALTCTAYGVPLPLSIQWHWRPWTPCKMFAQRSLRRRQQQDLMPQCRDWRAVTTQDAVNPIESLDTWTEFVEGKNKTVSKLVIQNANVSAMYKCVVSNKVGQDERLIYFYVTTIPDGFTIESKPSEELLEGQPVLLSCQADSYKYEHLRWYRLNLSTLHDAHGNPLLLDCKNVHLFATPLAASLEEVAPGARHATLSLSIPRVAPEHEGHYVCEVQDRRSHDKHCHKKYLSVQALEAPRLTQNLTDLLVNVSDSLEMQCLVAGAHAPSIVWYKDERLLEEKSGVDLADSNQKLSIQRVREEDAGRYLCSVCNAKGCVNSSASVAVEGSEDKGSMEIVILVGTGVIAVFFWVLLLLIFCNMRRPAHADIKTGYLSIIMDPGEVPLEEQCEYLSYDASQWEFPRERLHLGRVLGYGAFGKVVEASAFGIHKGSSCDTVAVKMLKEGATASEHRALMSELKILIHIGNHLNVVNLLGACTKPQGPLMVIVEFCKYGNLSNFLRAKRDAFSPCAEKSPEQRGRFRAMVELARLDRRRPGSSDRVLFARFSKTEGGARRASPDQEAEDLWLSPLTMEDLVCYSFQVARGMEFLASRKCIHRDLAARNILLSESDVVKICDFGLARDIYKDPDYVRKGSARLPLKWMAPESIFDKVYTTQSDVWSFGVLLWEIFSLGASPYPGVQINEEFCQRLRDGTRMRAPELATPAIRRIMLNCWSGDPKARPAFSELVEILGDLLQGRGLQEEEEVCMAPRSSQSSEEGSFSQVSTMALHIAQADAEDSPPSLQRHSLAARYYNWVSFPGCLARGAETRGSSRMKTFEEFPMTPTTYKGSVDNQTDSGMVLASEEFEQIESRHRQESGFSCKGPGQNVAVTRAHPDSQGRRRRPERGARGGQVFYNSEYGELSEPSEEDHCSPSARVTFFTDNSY
Serine/threonine-protein kinase Nek6 (Homo sapiens), sequence (Q9HC98 whole entry): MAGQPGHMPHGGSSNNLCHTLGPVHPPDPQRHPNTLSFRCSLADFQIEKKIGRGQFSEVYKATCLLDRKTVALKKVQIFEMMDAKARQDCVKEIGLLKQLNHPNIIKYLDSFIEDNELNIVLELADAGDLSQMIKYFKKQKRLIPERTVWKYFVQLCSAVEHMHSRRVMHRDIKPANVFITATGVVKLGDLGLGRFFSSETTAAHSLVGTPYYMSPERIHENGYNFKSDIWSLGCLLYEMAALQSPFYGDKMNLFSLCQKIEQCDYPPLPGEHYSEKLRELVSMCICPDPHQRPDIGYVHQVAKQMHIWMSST
Macrophage colony-stimulating factor 1 receptor (Homo sapiens), sequence (P07333 whole entry): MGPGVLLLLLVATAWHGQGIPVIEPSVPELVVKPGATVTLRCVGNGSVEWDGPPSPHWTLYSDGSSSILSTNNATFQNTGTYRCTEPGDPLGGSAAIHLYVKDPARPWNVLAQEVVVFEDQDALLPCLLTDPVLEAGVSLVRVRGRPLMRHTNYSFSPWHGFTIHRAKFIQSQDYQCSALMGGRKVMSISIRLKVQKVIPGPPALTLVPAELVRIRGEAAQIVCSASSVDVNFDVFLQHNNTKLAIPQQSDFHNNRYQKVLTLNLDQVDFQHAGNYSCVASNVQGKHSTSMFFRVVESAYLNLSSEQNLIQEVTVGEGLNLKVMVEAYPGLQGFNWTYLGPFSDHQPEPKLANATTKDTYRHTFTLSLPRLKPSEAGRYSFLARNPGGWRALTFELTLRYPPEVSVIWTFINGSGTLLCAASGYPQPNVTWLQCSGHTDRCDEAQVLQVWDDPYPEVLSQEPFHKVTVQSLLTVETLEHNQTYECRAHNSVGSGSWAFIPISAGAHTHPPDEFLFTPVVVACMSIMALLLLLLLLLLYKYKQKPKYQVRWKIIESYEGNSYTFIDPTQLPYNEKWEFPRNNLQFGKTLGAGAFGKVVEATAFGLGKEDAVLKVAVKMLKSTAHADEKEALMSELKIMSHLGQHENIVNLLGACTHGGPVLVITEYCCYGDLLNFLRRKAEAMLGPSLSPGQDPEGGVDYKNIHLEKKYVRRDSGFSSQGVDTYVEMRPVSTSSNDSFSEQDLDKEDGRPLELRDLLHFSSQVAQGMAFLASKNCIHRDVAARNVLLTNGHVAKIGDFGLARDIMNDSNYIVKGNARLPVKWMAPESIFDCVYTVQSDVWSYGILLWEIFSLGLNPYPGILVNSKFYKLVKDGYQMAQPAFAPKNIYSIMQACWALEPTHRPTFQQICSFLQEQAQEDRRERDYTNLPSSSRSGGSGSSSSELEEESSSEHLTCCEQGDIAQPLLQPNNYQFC
Serine/threonine-protein kinase PLK1 (Homo sapiens), sequence (P53350 whole entry): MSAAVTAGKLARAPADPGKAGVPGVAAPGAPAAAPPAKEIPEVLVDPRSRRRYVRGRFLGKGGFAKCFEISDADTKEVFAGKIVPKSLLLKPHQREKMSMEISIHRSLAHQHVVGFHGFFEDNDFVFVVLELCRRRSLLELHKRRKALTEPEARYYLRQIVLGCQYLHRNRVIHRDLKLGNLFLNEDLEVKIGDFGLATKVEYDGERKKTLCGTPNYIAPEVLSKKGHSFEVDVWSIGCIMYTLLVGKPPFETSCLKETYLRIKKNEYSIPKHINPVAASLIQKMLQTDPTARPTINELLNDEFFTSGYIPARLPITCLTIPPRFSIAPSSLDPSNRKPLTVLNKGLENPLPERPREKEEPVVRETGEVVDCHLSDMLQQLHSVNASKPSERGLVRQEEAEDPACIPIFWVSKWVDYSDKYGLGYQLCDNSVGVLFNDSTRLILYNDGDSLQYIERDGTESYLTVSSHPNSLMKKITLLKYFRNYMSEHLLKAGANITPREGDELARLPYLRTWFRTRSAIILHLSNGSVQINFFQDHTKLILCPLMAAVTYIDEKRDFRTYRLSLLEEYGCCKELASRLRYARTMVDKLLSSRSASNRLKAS
Serine/threonine-protein kinase Nek7 (Homo sapiens), sequence (Q8TDX7 whole entry, looked up): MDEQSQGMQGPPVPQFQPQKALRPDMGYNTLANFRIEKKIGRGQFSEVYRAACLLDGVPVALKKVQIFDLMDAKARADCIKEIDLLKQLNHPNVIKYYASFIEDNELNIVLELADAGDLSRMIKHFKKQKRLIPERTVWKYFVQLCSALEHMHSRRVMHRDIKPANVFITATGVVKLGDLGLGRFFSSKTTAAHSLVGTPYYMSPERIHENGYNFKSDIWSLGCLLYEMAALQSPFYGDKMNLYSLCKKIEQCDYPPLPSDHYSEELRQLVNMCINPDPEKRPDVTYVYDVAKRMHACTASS

Structure (SMILES)	inhibition [1]	inhibition [2]	inhibition [3]	inhibition [4]	inhibition [5]	inhibition [6]	inhibition [7]	inhibition [8]	inhibition [9]	inhibition [10]	inhibition [11]	inhibition [12]	inhibition [13]	inhibition [14]	inhibition [15]	inhibition [16]	inhibition [17]	inhibition [18]	inhibition [19]	inhibition [20]
OCCCNc1nccc(-c2c(-c3ccc(F)cc3)nn3cc(C(F)(F)F)ccc23)n1	0.15%	-0.37%	0.3%	2.83%	2.24%	4.06%	-0.92%	2.99%	-4.27%	7.44%	0.58%	3.57%	1.96%	3.55%	1.7%	-2.7%	2.54%	1.88%	6.34%	0.07%
CN1CCC(C(=O)Nc2n[nH]c3nc(-c4ccc(O)cc4)c(Br)cc23)CC1	9.87% and 4.68%	2.56% and 2.33%	5.56% and 3.3%	4.35% and 2.88%	2.67% and 2.08%	3.12% and 2.62%	6.77% and 0.79%	7.02% and 1.88%	10% and 8.97%	9.98% and 4.62%	13.7% and 6.47%	6% and 2.01%	2.87% and 3.17%	16.1% and 0.86%	1.05% and 6.99%	-8.86% and 1.93%	2.2%	-1.7% and 0.14%	0.92% and 5.04%	0.13% and 0.97%

Reference: ChEMBL document CHEMBL1961873, “Compounds: GSK PKIS; Assays: Nanosyn kinase panel” (2012)
